# According to PubChem BioAssay (Tox21):
# Records with an inconclusive call do not appear. Entries that show only a call come without a potency. Activity calls are given as the source filed them. Unless noted, calls come from the whole dose curve; as a rule, active = well fitted curve in the direction sought with a large enough effect in the repeat runs; inconclusive = weak or mixed curves; inactive = no such curve, though single readings can be large; an effect the other way counts as inactive or inconclusive.
# Assays:
# [1] = A CellTox Green Cytotoxicity Assay to monitor cytotoxicity in HEK293 cells - 32 hour (AID 1224881); note: nearly all actives have a fitted effect of over 40% in size; note: potency is the fitted concentration of half-maximal effect
# In short: (§1)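 Read-out: fluorescence of a cell-impermeant cyanine dye staining DNA of dead cells, proportional to cytotoxicity. HEK293, 600 cells/well with reagent, compound (23 nL DMSO) added after 5 h; reads at 0, 8, 16, 24, 32, 40 h.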
# [2] = A CellTox Green Cytotoxicity Assay to monitor cytotoxicity in HepG2 cells - 0 hour (AID 1224882); note: nearly all actives have a fitted effect of over 35% in size; note: potency is the fitted concentration of half-maximal effect
# In short: (§2)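 HepG2, 600 cells/well premixed w/ CellTox Green; 5 h settle, 37 C/5% CO2; pintool cpd add (DMSO); 37 C, 40 h; fluorescence read at 0, 8, 16, 24, 32, 40 h.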
# [3] = A CellTox Green Cytotoxicity Assay to monitor cytotoxicity in HepG2 cells - 32 hour (AID 1224883); note: nearly all actives have a fitted effect of over 50% in size; note: potency is the fitted concentration of half-maximal effect
# In short: as §2
# [4] = A CellTox Green Cytotoxicity Assay to monitor cytotoxicity in HEK293 cells - 8 hour (AID 1224884); note: nearly all actives have a fitted effect of over 35% in size; note: potency is the fitted concentration of half-maximal effect
# In short: as §1
# [5] = qHTS RealTime-Glo MT Cell Viability Assay in HepG2 cells - 16 hour (AID 1224885); note: nearly all actives have a fitted effect of over 50% in size; note: potency is the fitted concentration of half-maximal effect
# In short: (§3)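 Viability was tracked continuously by NanoLuc luminescence from prosubstrate reduced by living HepG2 cells, at successive time points over 40 h of compound exposure. Cells with reagent were preincubated 5 h at 37 °C before compound addition.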
# [6] = qHTS RealTime-Glo MT Cell Viability Assay in HEK293 cells - 24 hour (AID 1224886); note: nearly all actives have a fitted effect of over 50% in size; note: potency is the fitted concentration of half-maximal effect
# In short: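 Viability tracked continuously by luminescence as live cells reduce a prosubstrate for NanoLuc; HEK293 cells preincubated 5 h, compound-treated at 37 C, and read at 0, 8, 16, 24, 32 and 40 h.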
# [7] = qHTS RealTime-Glo MT Cell Viability Assay in HEK293 cells - 8 hour (AID 1224887); note: nearly all actives have a fitted effect of over 50% in size; note: potency is the fitted concentration of half-maximal effect
# In short: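 Luminescence readout at each listed time point; HEK293, 600 cells/well, RealTime-Glo MT reagent added with cells; compounds pinned (23 nL in DMSO) after 5 h at 37 C; continuous culture at 37 C.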
# [8] = qHTS RealTime-Glo MT Cell Viability Assay in HepG2 cells - 0 hour (AID 1224889); note: nearly all actives have a fitted effect of over 50% in size; note: potency is the fitted concentration of half-maximal effect
# In short: as §3
# [9] = A CellTox Green Cytotoxicity Assay to monitor cytotoxicity in HepG2 cells - 8 hour (AID 1224890); note: nearly all actives have a fitted effect of over 45% in size; note: potency is the fitted concentration of half-maximal effect
# In short: as §2
# [10] = qHTS assay to identify small molecule antagonists of the estrogen receptor alpha (ER-alpha) signaling pathway using the BG1 cell line in the presence of 0.1 nM 17-beta-estradiol - cell viability counter screen (AID 1259241); note: nearly all actives have a fitted effect of over 40% in size; note: potency is the fitted concentration of half-maximal effect
# In short: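 The cell line endogenously expresses full-length ER-alpha and carries four EREs driving luciferase. Cells are cultured 5 days hormone-free, treated 22 hr with compounds and 0.1 nM estradiol, then viability is read by fluorescence.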
# [11] = target: Androgen receptor (Homo sapiens) (UniProt P10275); assay: qHTS assay to identify small molecule antagonists of the androgen receptor (AR) signaling pathway using the MDA cell line in the presence of 0.5 nM R1881 (AID 1259243); note: nearly all actives have a fitted effect of over 50% in size; note: potency is the fitted concentration of half-maximal effect
# Chain of Androgen receptor (Homo sapiens) (P10275 whole entry, looked up): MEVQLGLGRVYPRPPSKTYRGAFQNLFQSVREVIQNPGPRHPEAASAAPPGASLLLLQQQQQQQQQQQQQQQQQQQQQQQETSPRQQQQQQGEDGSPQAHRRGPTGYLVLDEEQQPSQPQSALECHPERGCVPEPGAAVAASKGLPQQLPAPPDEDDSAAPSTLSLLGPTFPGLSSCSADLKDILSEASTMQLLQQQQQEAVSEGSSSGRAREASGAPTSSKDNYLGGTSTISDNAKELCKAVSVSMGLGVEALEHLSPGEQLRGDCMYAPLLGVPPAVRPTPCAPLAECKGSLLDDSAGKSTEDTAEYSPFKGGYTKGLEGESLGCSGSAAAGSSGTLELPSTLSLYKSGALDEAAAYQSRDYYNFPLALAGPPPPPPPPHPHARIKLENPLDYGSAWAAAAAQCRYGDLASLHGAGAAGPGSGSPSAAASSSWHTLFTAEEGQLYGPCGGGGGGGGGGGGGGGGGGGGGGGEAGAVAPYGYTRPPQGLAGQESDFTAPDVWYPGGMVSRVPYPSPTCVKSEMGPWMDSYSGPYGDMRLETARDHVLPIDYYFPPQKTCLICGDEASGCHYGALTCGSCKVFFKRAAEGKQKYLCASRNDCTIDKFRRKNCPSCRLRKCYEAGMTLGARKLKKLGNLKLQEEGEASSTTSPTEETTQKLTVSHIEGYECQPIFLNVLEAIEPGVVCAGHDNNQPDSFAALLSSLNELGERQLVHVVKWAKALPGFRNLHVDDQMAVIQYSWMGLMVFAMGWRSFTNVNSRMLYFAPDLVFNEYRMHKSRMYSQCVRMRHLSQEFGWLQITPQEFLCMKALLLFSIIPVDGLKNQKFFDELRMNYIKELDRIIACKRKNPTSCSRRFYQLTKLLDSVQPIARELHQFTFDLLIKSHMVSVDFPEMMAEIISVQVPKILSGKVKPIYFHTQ
# In short: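 MDA-kb2, MMTV-luc (AR/GR elements); 3,000 cells/well; cpd + 0.5 nM R1881 final; 16 hr 37C, 0% CO2; ONE-Glo 30 min RT; luminescence.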
# [12] = qHTS assay to identify small molecule HDAC inhibitors (AID 1259364);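 note: wild-type HCT-116 cells with endogenous class I/II HDAC activity; top concentration of the series differs between compounds; nearly all actives have a fitted effect of over 45% in size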
# In short: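 HCT-116 (wild type), 1,500 cells/well, overnight; compound 2 hr 37C 5% CO2; HDAC-Glo I/II reagent 30 min RT; luminescence readout.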
# [13] = qHTS assay to identify small molecule HDAC inhibitors - cell viability counter screen (AID 1259365)
# In short: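 Viability readout: CellTiter-Glo luminescence. Wild-type HCT-116 cells, 2hr compound treatment following overnight attachment at 37 C.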
# [14] = qHTS assay to identify small molecule agonists of the sonic hedgehog signaling (Shh) pathway - cell viability counter screen (AID 1259366); note: nearly all actives have a fitted effect of over 50% in size; note: potency is the fitted concentration of half-maximal effect
# In short: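 Viability measured fluorometrically (CellTiter-Fluor, 1hr, 37C) in 3T3 Gli1-Luc reporter cells after 23hr compound exposure within a 24hr incubation at 37C/5% CO2.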
# [15] = qHTS assay to identify small molecule antagonists of the sonic hedgehog signaling (Shh) pathway - cell viability counter screen (AID 1259367); note: nearly all actives have a fitted effect of over 55% in size; note: potency is the fitted concentration of half-maximal effect
# In short: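 Viability was read by CellTiter-Fluor fluorescence in the same wells, reagent added 23 hr into compound treatment and incubated 1 hr at 37C. The 3T3 Gli1-Luc reporter cells (2,000/well) received conditioned medium after compound and ran 24 hr.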
# [16] = qHTS assay to identify small molecule agonists of the sonic hedgehog signaling (Shh) pathway (AID 1259368; calls by dose curve;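 note: NIH/3T3-derived 3T3Gli1-Luc cells carrying a stable Gli1-driven firefly luciferase reporter; series mostly up to about 92 µM; nearly all actives have a fitted effect of over 15% in size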)
# In short: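 Read-out: firefly luciferase luminescence from a Gli1 response element reporter stably integrated in NIH/3T3-derived 3T3Gli1-Luc cells, measured 30 min at room temperature after reagent addition. Compound exposure lasted 24 hr at 37 C, 5% CO2.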
# [17] = qHTS assay to identify small molecule antagonists of the androgen receptor (AR) signaling pathway using the MDA cell line in the presence of 0.5 nM R1881 - cell viability counter screen (AID 1259242); note: nearly all actives have a fitted effect of over 45% in size; note: potency is the fitted concentration of half-maximal effect
# In short: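 Live-cell protease fluorescence, CellTiter-Fluor, 30 min at 37C. Cells: MDA-kb2, 3,000/well, preincubated 5 hr. Compounds plus 0.5 nM R1881 final, 16 hr, 37C, 0% CO2.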
# [18] = target: Estrogen receptor (Homo sapiens) (UniProt P03372); assay: qHTS assay to identify small molecule antagonists of the estrogen receptor alpha (ER-alpha) signaling pathway using the BG1 cell line in the presence of 0.1 nM 17-beta-estradiol (AID 1259244); note: nearly all actives have a fitted effect of over 50% in size; note: potency is the fitted concentration of half-maximal effect
# Chain of Estrogen receptor (Homo sapiens) (P03372 whole entry, looked up): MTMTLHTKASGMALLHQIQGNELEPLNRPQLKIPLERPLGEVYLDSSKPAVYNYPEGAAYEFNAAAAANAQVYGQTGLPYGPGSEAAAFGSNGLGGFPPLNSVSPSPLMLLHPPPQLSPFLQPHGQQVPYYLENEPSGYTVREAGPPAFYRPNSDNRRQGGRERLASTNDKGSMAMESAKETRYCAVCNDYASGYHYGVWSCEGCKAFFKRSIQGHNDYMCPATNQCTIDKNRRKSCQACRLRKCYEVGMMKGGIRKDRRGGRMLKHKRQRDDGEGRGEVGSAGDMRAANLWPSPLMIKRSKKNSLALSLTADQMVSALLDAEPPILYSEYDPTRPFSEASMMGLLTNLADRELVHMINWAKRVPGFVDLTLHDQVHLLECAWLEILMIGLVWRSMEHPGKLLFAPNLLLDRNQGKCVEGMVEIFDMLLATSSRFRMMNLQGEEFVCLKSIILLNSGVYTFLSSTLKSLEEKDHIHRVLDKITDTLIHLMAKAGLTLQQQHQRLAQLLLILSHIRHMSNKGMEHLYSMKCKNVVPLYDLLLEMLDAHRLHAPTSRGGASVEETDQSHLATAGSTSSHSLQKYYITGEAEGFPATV
# In short: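 Luminescence after ONE-Glo (30 min, room temperature) measured ERE-luciferase activity in VM7Luc4E2 cells treated 22 h with compound and 0.1 nM final 17beta-estradiol as stimulator.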
# [19] = A CellTox Green Cytotoxicity Assay to monitor cytotoxicity in HEK293 cells - 16 hour (AID 1224888); note: nearly all actives have a fitted effect of over 35% in size
# In short: as §1
# [20] = qHTS assay to identify small molecule phospholipidosis (PLD) inducers (AID 1259344; active = well fitted curve in the direction sought with a large enough effect; an effect the other way counts as inactive or inconclusive)
# In short: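 Phospholipid accumulation was scored by imaging: fixed, Hoechst-counterstained HepG2 cells stained with LipidTOX Red after 24 h compound exposure at 37 C. Read-outs were pit count and pit intensity per well or per cell, with amiodarone and DMSO controls.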
Compound,Potency [1],Potency [2],Potency [3],Potency [4],Potency [5],Potency [6],Potency [7],Potency [8],Potency [9],Potency [10],Potency [11],Potency [12],Potency [13],Potency [14],Potency [15],outcome [16],Potency [17],Potency [18],Potency [19],Potency [20]
O=[N+]([O-])c1ccc(NCCO)c(OCCO)c1,inactive,inactive,inactive,inactive,inactive,inactive,inactive,inactive,inactive,54.5 µM (active),inactive,inactive,inactive,24.4 µM (active),30.7 µM (active),inactive,–,–,–,–
CC(CC=O)c1ccccc1 (stereo not given),inactive,inactive,inactive,inactive,inactive,inactive,inactive,inactive,inactive,–,–,–,inactive,inactive,inactive,inactive,inactive,inactive,–,–
CCN(CC)c1ccc2c(-c3ccccc3C(=O)O)c3ccc(=[N+](CC)CC)cc-3oc2c1,24.5 µM (active),21.9 µM (active),24.5 µM (active),24.5 µM (active),–,24.5 µM (active),–,–,24.5 µM (active),8.63 µM (active),–,–,–,–,3.44 µM (active),inactive,10.9 µM (active),–,–,–
Clc1ccc(Cn2c(CN3CCCC3)nc3ccccc32)cc1,inactive,inactive,inactive,inactive,inactive,–,–,inactive,inactive,inactive,–,inactive,inactive,inactive,inactive,–,inactive,–,inactive,–
O=C1c2ccccc2S(=O)(=O)N1CCCCN1CCN(c2ncccn2)CC1,inactive,inactive,inactive,–,inactive,inactive,inactive,inactive,inactive,inactive,–,inactive,inactive,inactive,inactive,–,inactive,inactive,inactive,inactive
Brc1c2ccccc2cc2ccccc12,inactive,inactive,inactive,inactive,inactive,–,–,–,inactive,inactive,–,–,–,–,inactive,inactive,–,inactive,inactive,–
CCCCc1nc2cccnc2n1Cc1ccc(-c2ccccc2-c2nnn[nH]2)cc1,inactive,inactive,inactive,inactive,inactive,–,–,24.5 µM (active),inactive,inactive,–,inactive,–,15.4 µM (active),17.2 µM (active),inactive,inactive,inactive,inactive,–
CC(C)Cc1ccc(C(C)C(=O)OCc2ccccn2)cc1 (stereo not given),inactive,inactive,inactive,inactive,inactive,–,–,inactive,inactive,inactive,–,–,inactive,inactive,inactive,–,inactive,inactive,–,–
COc1ccc(C(=O)Nc2nc3ccccc3c(NCc3ccccc3)c2C#N)cc1,inactive,inactive,inactive,inactive,–,inactive,inactive,inactive,inactive,–,–,inactive,inactive,–,–,–,inactive,10.9 µM (active),inactive,–
C=CCOC(=O)CCC1CCCCC1,inactive,inactive,inactive,–,inactive,inactive,inactive,inactive,inactive,inactive,–,inactive,inactive,inactive,inactive,inactive,inactive,–,inactive,–
O=C(c1ccc(F)cc1)C1CCN(CCn2c(=S)[nH]c3ccccc3c2=O)CC1,inactive,inactive,inactive,inactive,–,7.56 µM (active),4.77 µM (active),inactive,inactive,inactive,inactive,–,inactive,–,inactive,inactive,–,–,inactive,–
C=C(C)C(=O)OCCO,inactive,inactive,inactive,–,inactive,inactive,inactive,inactive,inactive,inactive,–,inactive,inactive,inactive,inactive,inactive,inactive,inactive,inactive,–
CC(C)(COC(=O)c1ccccc1)COC(=O)c1ccccc1,inactive,inactive,inactive,inactive,inactive,–,–,inactive,inactive,inactive,–,inactive,inactive,inactive,inactive,–,inactive,–,inactive,–
CCCCC(CC)CN1C(=O)C2C3C=CC(C3)C2C1=O (stereo not given),30.9 µM (active),inactive,inactive,inactive,inactive,–,–,inactive,inactive,inactive,–,inactive,inactive,inactive,–,inactive,–,–,–,–
COc1ccc(S(=O)(=O)N2C(=O)[C@@](c3ccccc3OC)(N3C[C@H](O)C[C@H]3C(=O)N(C)C)c3cc(Cl)ccc32)c(OC)c1,inactive,inactive,inactive,inactive,–,49 µM (active),–,inactive,inactive,–,54.5 µM (active),inactive,inactive,8.63 µM (active),9.69 µM (active),–,–,–,inactive,–
CC(C)C[C@H]1C(=O)N2CCC[C@H]2[C@]2(O)O[C@](NC(=O)[C@@H]3C=C4c5cccc6[nH]c(Br)c(c56)C[C@H]4N(C)C3)(C(C)C)C(=O)N12,inactive,inactive,inactive,inactive,13.2 µM (active),–,–,inactive,inactive,inactive,–,inactive,inactive,–,–,inactive,inactive,–,inactive,–
Cc1ccc(C(=O)Oc2ccc(C(O)CNC(C)(C)C)cc2OC(=O)c2ccc(C)cc2)cc1 (stereo not given),26.8 µM (active),inactive,19 µM (active),23.9 µM (active),21.3 µM (active),–,–,inactive,23.9 µM (active),inactive,–,inactive,–,–,inactive,inactive,–,inactive,–,–
